Only some compounds are listed: those with a hit (about 19% of all), similar ones and a draw of the others.
DT40 TDP1 CPT: DT40-hTDP1 cell growth loss with CPT | chicken DT40 Tdp1-/-;hTDP1 cells + 20 nM CPT, ATP luminescence, 48 h | Potency, µM (titrated, usually from 46.2 µM), without a hit: top-dose activity change, negative = growth inhibition, most hits filed as inhibitors | hit rate 12% among 420,000; further: potency means the concentration at half of the fitted maximal effect; nearly all actives have a fitted effect of over 55% in size
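Cell growth measured by CellTiter-Glo luminescence after a minimum 48 h, 37 C compound exposure with 20 nM CPT in Tdp1-knockout DT40 cells stably expressing hTDP1, seeded 400/well; qHTS titration format.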
TDP1 cell noCPT: qHTS for Inhibitors of human tyrosyl-DNA phosphodiesterase 1 (TDP1): qHTS in cells in absence of CPT. DT40 Tdp1-/- hTDP1 cells, no CPT, ATP luminescence, 48 h. Potency, µM (titrated, usually from 46.2 µM), inactives show at the highest dose activity change, negative = growth inhibition, hits mostly inhibitors. hit rate 15% among 420,000; further: potency means the concentration at half of the fitted maximal effect; nearly all actives have a fitted effect of over 55% in size
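Readout: luminescence from CellTiter-Glo after 30 min in the dark at RT. Cells: DT40 Tdp1-/- with stable hTDP1, 400/well. Exposure: compounds alone, ≥48 hr, 37 °C.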
HT1080 IDH1KD tx: HT-1080 IDH1 knockdown cell toxicity (counter line); HT-1080 IDH1 knockdown viability, ATP luminescence, 48 h; Potency, µM (doses to about 46.1 µM), inactives show at the top dose activity, negative = toxicity, hits mostly cytotoxic; hit rate 2% among 360,000; AID 686971;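 further: potency means the concentration at half of the fitted maximal effect; 0% = DMSO wells and -100% = cell-free medium wells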
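CellTiter-Glo luminescence after 48 h compound exposure at 37 degrees C of IDH1-knockdown HT-1080 cells in 5% FBS RPMI. %Activity scaled between DMSO wells and cell-free media wells, with curves fitted and assigned curve classes.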
HT1080NT lethal: kills 2HG-producing HT-1080-NT fibrosarcoma cells; Potency, µM (doses to about 46.1 µM), without a hit: at the top dose activity, negative = less viability, usual class: cytotoxic; HT-1080-NT fibrosarcoma viability, CellTiter-Glo ATP luminescence, 48 h; hit rate 1.6% among 360,000;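 further: NT is the 2HG producing partner of a matched IDH1 knockdown line; potency means the concentration at half of the fitted maximal effect; 0% = DMSO-treated cells and -100% = media-only wells without cells; nearly all actives have a fitted effect of over 55% in size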
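A 48-hour cytotoxicity screen used HT-1080-NT cells plated 2 hours before compound delivery. ATP-based CellTiter-Glo luminescence measured viability, normalized to DMSO and no-cell controls.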
IL1B secr inh: blocks inflammasome-driven IL-1 beta release; activity change, % at 57.5 µM; THP-1 LPS/ATP IL-1B secretion, AlphaLISA, 16 h; active compounds read low; hit rate 4.7% among 360,000; in the data active means activity change below about -50%; inconclusive means mostly about -30% to -49%
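Secreted IL-1B measured by AlphaLISA bead assay after 16 h compound exposure of THP-1 cells; compounds (final up to 57.5 uM) added 1 h before LPS (250 ng/mL) and ATP (1.25 mM) stimulation; lower signal means less secretion.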
* hit, by the source's call; i = inactive; ? = inconclusive; . = no result shown; [ ] = another dose, or the depositor's remark. Unless noted, the call rests on the fitted dose curve; in most records, active means well fitted curve in the direction sought with a large enough effect; inconclusive means small, poorly fitted or top-dose-only effect, or another doubt; inactive means no such curve, though single readings can be large; an effect the other way counts as inactive or inconclusive. Unless noted, on the % scale 0 is the no-effect control and ±100 the full control effect.

SMILES | DT40 TDP1 CPT | TDP1 cell noCPT | HT1080 IDH1KD tx | HT1080NT lethal | IL1B secr inh
COCCNC(=O)C1CCCN(C(=O)/C=C/c2ccccc2)CC1 (configuration not stated) | 1% | -3% | 3% | 24% | 19
CC(C)(C)n1nc2c(c1NC(=O)c1ccc(F)c(F)c1)CS(=O)(=O)C2 | 1% | 16µM* | 1% | -6% | i
CCc1cccc(Nc2c3c(nc4ncnn24)CCC3)c1 | ? | 21µM* | -1% | 11% | 86
O=C(CSc1nc(-c2ccco2)cc(C(F)(F)F)n1)Nc1cccnc1 | ? | 21µM* | ? | ? | 22
CC(=O)N1CCSc2ccc(S(=O)(=O)Nc3ccc(C)cc3)cc21 | ? | -16% | -15% | -2% | 16
CCc1nc2c(OCc3cccc(Cl)c3)cccn2c1N(C)C(=O)CC(C)C | ? | 21µM* | ? | ? | 2
O=C(CCN1CCOCC1)c1ccc(Cl)cc1 | 2.9µM* | 2.6µM* | -4% | -12% | -24
Cc1ccc(-n2nc(C)c(C(=O)NCCCN3CCN(c4ccccc4F)CC3)c2-n2cccc2)cc1 | 3.3µM* | 3.7µM* | . | . | .
Cc1ccn2cc(-c3ccc(C)c(NS(=O)(=O)c4ccc(Cl)cc4)c3)nc2c1 | 23µM* | 21µM* | . | . | .
CN(CC(=O)Nc1ccc(Cl)cc1)C1CCCCC1 | -12% | ? | -7% | -4% | 5
N#Cc1nc(-c2ccc(OCc3ccccc3)cc2)oc1N1CCC(C(N)=O)CC1 | -16% | ? | ? | ? | 40
Cc1ccc(-n2c(SCC(=O)NC3CCS(=O)(=O)C3)nc3ccccc3c2=O)c(C)c1 (configuration not stated) | ? | 16µM* | -8% | -10% | 0
COc1ccccc1N1C(=NC(=O)CCC2CCCC2)SC2CS(=O)(=O)CC21 (configuration not stated) | 0% | 22% | 14% | 16% | 1
CC(O/N=C/c1ccc(OC(F)F)cc1)C(=O)Nc1cccc(S(=O)(=O)N2CCOCC2)c1 (configuration not stated) | ? | ? | -8% | -5% | -7
O=C(Nc1cccc2c(=O)[nH][nH]c(=O)c12)c1ccc([N+](=O)[O-])cc1 | 8.2µM* | -17% | -7% | 1% | 79
COCc1c(C(=O)Nc2cccc(S(=O)(=O)N3CCCCC3)c2)oc2ccccc12 | ? | ? | -7% | -2% | -6
CCOc1ccc(S(=O)(=O)N2CCN(C(=O)c3cccn3C)CC2)cc1 | ? | 15µM* | 5% | 5% | -3
COc1ccc(Cl)cc1NC(=O)Cn1c(=O)n(Cc2ccco2)c(=O)c2ccc(C(=O)NC3CCCC3)cc21 | -8% | -11% | . | . | .
COc1ccc(-c2noc(CCC(=O)NCCCN3CCN(c4ccccc4F)CC3)n2)cc1 | 23µM* | 16µM* | -9% | -1% | -23
CC(O)Cn1c(N2CCCC2)nc2c1c(=O)[nH]c(=O)n2C (configuration not stated) | -2% | -7% | 14% | 15% | 2
CCC/C=C/c1ccc(CN2C(C(C)C)C(=O)N(Cc3cn(CCC4OCCO4)nn3)CCS2(=O)=O)cc1 (configuration not stated) | ? | 13µM* | ? | ? | -12
CC(C)NC(=O)N(C)C[C@@H]1Oc2cc(C#Cc3ccccn3)ccc2S(=O)(=O)N([C@@H](C)CO)C[C@H]1C | -6% | ? | -4% | -2% | 18
COCCNC(=O)c1cn(C2CCN(C3CCCC3)CC2)nn1 | 0%[9.04 µM] | 6% | . | . | .
